In all, about 1,300 compounds went through this assay and about 270 (21%) were called active. A selection follows. Results with a measured potency or affinity are listed apart. A number with no mark means an inactive call.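 The calls were made as follows: active = dose-dependent rise or fall in viability, either side of zero, with half-maximal concentration at or below a set limit; inconclusive = flat curve at 30 to 70% viability loss, or poor fit; inactive = flat within 30% either way, or potency beyond limit.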
assay: A375 melanoma cell viability reduction, dose response, counter-screen for MITF modulator project, cherry-pick samples, set 2 (AID 540335); conditions: CellTiter-Glo ATP luminescence, 24 h; series mostly up to 35 µM; activity change, negative = decreased viability: at the top concentration;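 also: A375 human melanoma cells which do not depend on MITF; 0% = median of neutral control wells and 100% = double that signal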

Row | SMILES | activity change, negative = decreased viability [%]
1 | Cn1cccc1C(=O)NC(=O)COC(=O)c1ccc(S(C)(=O)=O)c([N+](=O)[O-])c1 | 11.1
2 | CS(=O)(=O)c1ccc(C(=O)OCC(=O)NCc2cccs2)cc1[N+](=O)[O-] | 17.8
3 | O=C(CCl)N1N=C(c2ccco2)CC1c1cccs1 (configuration not stated) | -31.6
4 | CC(C)C(=O)N1CCN(c2ccc(NC(=O)c3ccc([N+](=O)[O-])o3)cc2Cl)CC1 | 29.3
5 | CCCCC[n+]1ccn(C2=C([O-])c3ccccc3C(=O)/C2=N\S(=O)(=O)c2ccccc2)c1 | -11
6 | O=C(Nc1ccc2c(c1)OCCO2)c1coc2ccccc2c1=O | -0.104
7 | COc1cc(CN2CCC(C(=O)NCCC(C)C)CC2)ccc1OCc1ccccc1 | 5.82
8 | COc1cc(CN2CCC(C(N)=O)CC2)ccc1OCc1ccccc1 | 0.046
9 | CCN1CCc2c(sc(NC(=O)c3ccc(S(=O)(=O)N4CCCC4)cc3)c2C(=O)NC)C1 | -9.91
10 | Cc1ccc(NC(=O)c2cc(N3C(=O)C=CC3=O)ccc2N2CCOCC2)cc1 | -16.9
11 | O=C(Nc1ccc(S(=O)(=O)NC2=NCCCCC2)cc1)c1ccc([N+](=O)[O-])s1 | -24.7
12 | Cc1ccc2nc(NC(=O)CCCC(=O)O)sc2c1 | 12
13 | Cc1ccc2sc(N(CCCN(C)C)C(=O)c3ccc(S(=O)(=O)N(C)C4CCCCC4)cc3)nc2c1C | -39.9
14 | COc1ccc(S(=O)(=O)N2CCCCC2)cc1NC(=O)c1ccc([N+](=O)[O-])o1 | -19.1
15 | Cn1c(SCC(=O)N/N=C/c2ccc([N+](=O)[O-])s2)nnc1-c1ccccc1 | -30.7
16 | CC(=O)OCCCNc1cc(Sc2ccc(Cl)cc2)c2nonc2c1[N+](=O)[O-] | -14.9
17 | O=C1Nc2cc(C(=O)NCCN3CCCCCC3)ccc2S/C1=C\c1ccccc1 | -25.8
18 | COc1cccc(/C=C2/Sc3ccc(C(=O)NCCN4CCCC4)cc3NC2=O)c1 | -4.96
19 | CCN1CCCC1CNC(=O)c1ccc2c(c1)NC(=O)/C(=C\c1ccc(C)cc1)S2 (configuration not stated) | -95.9
20 | CCN1CCCC1CNC(=O)c1ccc2c(c1)NC(=O)/C(=C\c1ccc(OC)c(OC)c1)S2 (configuration not stated) | 0.004
21 | COC(=O)[C@@H]1C[C@]2(OC(=O)c3ccccc3)C=CC(=O)C[C@@H]2N1C(=O)OCc1ccccc1 | 5.93
22 | COc1ccccc1NS(=O)(=O)c1cccc(C(=O)N/N=C/c2ccc([N+](=O)[O-])o2)c1 | -30.3
23 | Cc1ccccc1OCC(=O)N/N=C/c1ccc([N+](=O)[O-])o1 | -16.2
24 | O=C(COc1ccccc1)N/N=C/c1ccc([N+](=O)[O-])o1 | -8.29
25 | C=Cc1ncc(OC)c2c1[nH]c1ccccc12 | 14.5
26 | O=[N+]([O-])c1cccc2c(N3CCCC3)ccnc12 | -26.5

Row | SMILES | activity change, negative = decreased viability [%]
27 | CCN1CCN(c2ccc(NC(=O)c3ccc([N+](=O)[O-])o3)cc2Cl)CC1 | -0.148
28 | O=C(C[n+]1cccc2ccccc21)c1ccc([N+](=O)[O-])cc1 | -6.09
29 | Cc1cc(C)n(-c2ccc(C(=O)Nc3ccc(C)c(S(=O)(=O)N4CCOCC4)c3)cc2)n1 | -12.6
30 | CS(=O)(=O)c1nc(-c2ccc(F)cc2)cc(C(F)(F)F)n1 | 38.8
31 | CCn1c(/C=C/N(C)c2ccccc2)[n+](CC)c2ccc(Cl)cc21 | -36.6
32 | CCOC(=O)c1ccc2c(c1)n(CC)c(/C=C/N(C)c1ccccc1)[n+]2CC | -19.5
33 | Oc1cc(NCCN2CCOCC2)cc2cccnc12 | -26.1
34 | O=C(N/N=C\c1cc(Br)ccc1O)c1ccc(S(=O)(=O)N2CCCCC2)cc1 | -15.3
35 | O=C(N/N=C/c1cc(Cl)ccc1O)c1ccncc1 | -31
36 | O=C1c2cc(F)ccc2-n2c1nc1ccccc1c2=O | -37.3
37 | CCOC(=O)CSC1=NC(=O)/C(=C\c2ccc(Cl)cc2)S1 | -2.2
38 | O=C(N/N=C/c1ccc(F)cc1)c1c(O)c2ccccc2[nH]c1=O | -19.2
39 | O=C1/C(=C/c2ccccc2[N+](=O)[O-])COc2ccccc21 | 116
40 | Cc1ccc(-c2cn(-c3ccc(SC(F)F)cc3)c3[n+]2CCC3)cc1 | -14.1
41 | O=c1c(Cl)c2oc3ccccc3nc-2c2ccccc12 | -8.83
42 | COc1cccc(-c2nnc3n2N=C(C(C)(C)C)CS3)c1 | -24.4
43 | O=C(CCl)Nc1ccc(-c2ccccc2)cc1 | -39.9
44 | CS(=O)(=O)c1ccc2nc(NC(=O)c3ccccc3)sc2c1 | -10.8
45 | COc1ccc(S(=O)(=O)N(C(C)=O)c2ccc(OC(C)=O)c3ccccc23)cc1[N+](=O)[O-] | -31.6
46 | CC1=C/C(=N\NC(=S)Nc2cccnc2)CC(C)(C)C1 | -15.5
47 | O=C(CCl)Nc1cccc(-c2cnc3ccccc3n2)c1 | -29.9
48 | Nc1nc2ccccc2n1/N=C/c1ccc([N+](=O)[O-])s1 | -21
49 | CC1CN(C(=O)CCC(=O)NCCCN2CCC(Cc3ccccc3)CC2)c2cc(Cl)ccc2O1 (configuration not stated) | -37.2
50 | Clc1ccc(-c2c[n+](Cc3cccc(Cl)c3)c3n2CCC3)cc1 | 3.73
51 | COc1ccc(/C=C2\Sc3ccc(C(=O)NCCN4CCCCCC4)cc3N(C)C2=O)cc1 | -19.8
52 | COc1ccc(C(=O)NCCSc2ccccc2C)cc1 | -8.17

Row | SMILES | activity change, negative = decreased viability [%]
53 | Nc1c(N(CCC2=CCCCC2)C(=O)COc2ccc([N+](=O)[O-])cc2)c(=O)[nH]c(=O)n1Cc1ccccc1 | -29
54 | CN1CCN(c2ccc(NC(=O)c3ccc([N+](=O)[O-])o3)cc2Cl)CC1 | -1.44
55 | CN1CCN(c2ccccc2NC(=O)c2ccc([N+](=O)[O-])o2)CC1 | -26.5
56 | CC(=O)SC(C[N+](=O)[O-])c1cn(C(C)=O)c2ccccc12 (configuration not stated) | 22.6
57 | CC(C)(C)C(=O)Cn1ncc(Cl)c(Cl)c1=O | 55.4
58 | C=C1C(=O)O[C@@]23[C@H]1CC[C@@H](C)[C@@H]2CC[C@@]1(C)O[C@@H]31 | 2.09
59 | CCCC(=O)N1CCN(c2ccc(NC(=O)c3ccc([N+](=O)[O-])o3)cc2)CC1 | 11.4
60 | CCN(CC)CCNC(=O)c1ccc(NC(=O)c2cccc(S(=O)(=O)N3c4ccccc4CC3C)c2)cc1 (configuration not stated) | -12.4
61 | O=C(Nc1ccc(N2CCN(C(=O)c3ccc(Cl)cc3)CC2)cc1)c1ccc([N+](=O)[O-])o1 | 20.7
62 | O=C(/C=C/c1ccc(Cl)c([N+](=O)[O-])c1)c1ccc(O)cc1 | 24.9
63 | O=C(N/N=C/c1ccc([N+](=O)[O-])s1)c1ccccc1Br | -17.8
64 | COc1cc(NC(=O)c2ccc([N+](=O)[O-])o2)ccc1NC(=O)c1cccs1 | -28.9
65 | CN(C(=O)/C=C/c1ccc([N+](=O)[O-])s1)c1ccccc1 | -12.6
66 | Cc1scc(C(=O)N/N=C/c2ccc([N+](=O)[O-])o2)c1C | -10.2
67 | CCCCCCN1C=CC(=C2C(=O)c3ccccc3C2=O)C=C1 | -11.3
68 | O=C1CN(C(=O)Cn2ncc(Cl)c(Cl)c2=O)c2ccccc2N1 | 36.1
69 | Cc1ccc(C(=O)N/N=C/c2ccc([N+](=O)[O-])s2)cc1 | -10.8
70 | Cc1ccc(C)c(C(=O)Cn2ncc(Cl)c(Cl)c2=O)c1 | 78.1
71 | C=CCNc1nc(-c2ccccn2)nnc1-c1ccccc1 | -21.7
72 | Clc1cccc(-c2nc(-c3ccccn3)no2)c1 | -22.9
73 | O=C(Nc1ccc(S(=O)(=O)N2CCCCCC2)cc1)c1[nH]ncc1[N+](=O)[O-] | -21
74 | O=C(O)c1ccc(N/N=C/c2ccc(OC(=O)c3cccc(Cl)c3)cc2)cc1 | 1.31
75 | CC(C)CC(=O)NC(c1cccs1)c1ccc2cccnc2c1O (configuration not stated) | -35.5
76 | O=C(CCl)Nc1ccc(Sc2ccc(NC(=O)CCl)cc2)cc1 | 75.1
77 | COc1ccccc1-c1nnc(-c2ccc(C)cc2)o1 | 7.71
78 | COc1ccccc1-c1nc(-c2ccc(C)nc2OC)no1 | 10.9

Row | SMILES | activity change, negative = decreased viability [%]
79 | Cn1c(SC2=CS(=O)(=O)c3ccccc32)nc2ccccc21 | -10.8
80 | CCN1CCc2c(sc(NC(=O)c3ccc(S(=O)(=O)N4CCCCCC4)cc3)c2C(=O)NC)C1 | -9.09
81 | CC1(C)CC(NC(=O)c2ccc(Cl)c(S(=O)(=O)N(Cc3ccccc3)c3ccccc3)c2)CC(C)(C)N1 | -56.2
82 | COc1ccc(C(C(=O)NC2CCCCC2)N(C(=O)CCl)c2ccc(OC)cc2)cc1 (configuration not stated) | -7.56
83 | C#CC(=O)N(c1ccc(OC)cc1OC)C(C(=O)NC1CCCC1)c1cccs1 (configuration not stated) | -6.23
84 | C(#Cc1ccccc1)C[N+]1(CC#Cc2cccc3ccccc23)CCCC1 | -24.6
85 | CCOc1ccc2nc(C)cc(Nc3cccc([N+](=O)[O-])c3)c2c1 | -48.8
86 | CC(=O)OCCNc1cc(Sc2nc3ccccc3[nH]2)c2nonc2c1[N+](=O)[O-] | 1.78
87 | O=C(Nc1cc(-c2nc3ncccc3o2)ccc1Cl)c1ccc([N+](=O)[O-])o1 | -5.78
88 | O=C(O)c1cccc(N/N=C/c2ccc(OC(F)(F)F)cc2)c1 | 14.9
89 | O=C(Cn1ncc(Cl)c(Cl)c1=O)NCC1CCCCC1 | -26.7
90 | COc1ccc(C(=O)/C=C(\C)Nc2ccc3c(c2)OCO3)cc1 | 0.308
91 | O=C(CSc1ccccn1)c1ccc2c(c1)OCO2 | 9.9
92 | Cc1cc(C(=O)CN2C(=O)c3ccccc3S2(=O)=O)c(C)n1-c1ccccc1 | 6.79
93 | Cc1cccnc1NC(=O)NC(=O)c1ccc(C(C)(C)C)s1 | 3.2
94 | COc1ccc(CCn2c(=S)[nH]c3cc(C(=O)NCc4ccco4)ccc3c2=O)cc1OC | -33.1
95 | Cc1cc(C)c2sc(N(CCCN(C)C)C(=O)COc3ccc(Cl)cc3)nc2c1 | -86.6
96 | CN(C)CCCNc1nc2sc3c(c2c(=O)n1CCc1ccccc1)CCCCC3 | -16.3
97 | COc1ccc(-n2cc(-c3ccc(C)cc3)[n+]3c2SCC3)cc1 | -17.9
98 | O=C(NCC1CCCCC1)C1(CC2CC(c3cccc(Br)c3)=NO2)CCNCC1 (configuration not stated) | -96.6
99 | Cc1ccc(C(C)C)c(OCc2nn(CC(=O)c3ccc(Cl)cc3)c3[n+]2CCCCC3)c1 | -95.6
100 | CCOC(=O)N1C(=O)[C@@](CC)(c2ccccc2)N1C(=O)OCC | 4.08
101 | O=C(N/N=C/c1ccc([N+](=O)[O-])o1)c1ccccc1-n1cccc1 | -22.6
102 | COC(=O)C1=C(C)N(Cc2ccccc2)C(=NCC(C)C)N[C@H]1c1cccc(C(F)(F)F)c1 | -96.9

From PubChem BioAssay AID540335 (Broad Institute, 2011)
